Measurements from PubChem BioAssay (Tox21).
Records with an inconclusive call do not appear. Activity calls are given as the source filed them. Unless noted, calls follow the shape of the dose curve; as a rule, active = well fitted curve in the direction sought with a large enough effect in the repeat runs; inconclusive = weak or mixed curves; inactive = no such curve, though single readings can be large; an effect the other way counts as inactive or inconclusive.

Assays:
[1] = qHTS assay to identify small molecule agonists of the peroxisome proliferator-activated receptor delta (PPARd) signaling pathway - cell viability counter screen (AID 743211); also: nearly all actives have a fitted effect of over 55% in size
Method in brief: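 Following 5 h plating at 37 C and 5% CO2, PPARd UAS-bla HEK293H cells took up test compounds for 17 h. Viability was quantified by luminescence 30 min after CellTiter-Glo addition at room temperature.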

[2] = target: Peroxisome proliferator-activated receptor delta (Homo sapiens) (UniProt Q03181); experiment: qHTS assay to identify small molecule agonists of the peroxisome proliferator-activated receptor delta (PPARd) signaling pathway (AID 743212; calls by dose curve)
Method in brief: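 Steps: seed PPARd-bla HEK293H cells; incubate 5 h, 37 C, 5% CO2; add compounds in DMSO; incubate, 37 C; add LiveBLAzer B/G FRET substrate; hold 2 h at room temperature; measure fluorescence.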

[3] = qHTS assay to identify small molecule antagonists of the peroxisome proliferator-activated receptor delta (PPARd) signaling pathway - cell viability counter screen (AID 743213); also: nearly all actives have a fitted effect of over 50% in size
Method in brief: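 Agonist-stimulated (L165041, 300 nM final) HEK293H PPARd UAS-bla cells are exposed to compounds for 17 h at 37 C, and ATP-based luminescence (CellTiter-Glo) from the same wells reports cytotoxicity.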

[4] = target: Peroxisome proliferator-activated receptor delta (Homo sapiens) (UniProt Q03181); experiment: qHTS assay to identify small molecule antagonists of the peroxisome proliferator-activated receptor delta (PPARd) signaling pathway (AID 743215; active = well fitted inhibition curve with a large enough effect in the signal ratio in the repeat runs, not every such curve was filed as active; the % refers to the signal ratio; also: series mostly up to about 62 µM)
Method in brief: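 HEK293H GeneBLAzer PPARd UAS-bla reporter cells; cpd + L165041 300 nM final, 17 h 37 C; LiveBLAzer B/G FRET substrate 2 h RT; fluorescence intensity read-out. Antagonist mode.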

[5] = qHTS assay to identify small molecule agonists of the farnesoid-X-receptor (FXR) signaling pathway - cell viability counter screen (AID 743218); also: nearly all actives have a fitted effect of over 45% in size
Method in brief: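 Luminescence from CellTiter-Glo, read after 30 min at RT, reports viability of GeneBLAzer FXR-UAS-bla HEK 293T cells treated 16 h with compounds in the wells used for the beta-lactamase reporter.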

[6] = qHTS assay to identify small molecule antagonists of the farnesoid-X-receptor (FXR) signaling pathway - cell viability counter screen (AID 743221; active = well fitted cell-killing curve with a large enough effect in the repeat runs, not every such curve was filed as active; also: nearly all actives have a fitted effect of over 50% in size)
Method in brief: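 Compound effects on cell number were measured as CellTiter-Glo luminescence in HEK 293T cells expressing FXR-UAS-bla, after 16 h at 37 C with 50 uM CDCA (final).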

[7] = target: Vitamin D3 receptor (Homo sapiens) (UniProt P11473); experiment: qHTS assay to identify small molecule agonists of the vitamin D receptor (VDR) signaling pathway (AID 743222; calls by dose curve)
Method in brief: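 Beta-lactamase reporter readout (LiveBLAzer B/G FRET, 2 h RT) in VDR-bla cells after 16 h compound treatment at 37C, 5% CO2; cells pre-incubated 4 h before pin transfer of DMSO solutions.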

[8] = target: Vitamin D3 receptor (Homo sapiens) (UniProt P11473); experiment: qHTS assay to identify small molecule antagonists of the vitamin D receptor (VDR) signaling pathway (AID 743223; active = well fitted inhibition curve with a large enough effect in the signal ratio in the repeat runs, not every such curve was filed as active; the % refers to the signal ratio)
Method in brief: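 Beta-lactamase activity in VDR-bla cells is measured by FRET substrate fluorescence (2 h, room temperature) after cells spend 16 h at 37C with test compound and 3 nM final 1alpha,25-dihydroxyvitamin D3.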
% is scaled to controls: 0 for no effect and ±100 for the full control effect.

Peroxisome proliferator-activated receptor delta (Homo sapiens), sequence (Q03181 whole entry, looked up): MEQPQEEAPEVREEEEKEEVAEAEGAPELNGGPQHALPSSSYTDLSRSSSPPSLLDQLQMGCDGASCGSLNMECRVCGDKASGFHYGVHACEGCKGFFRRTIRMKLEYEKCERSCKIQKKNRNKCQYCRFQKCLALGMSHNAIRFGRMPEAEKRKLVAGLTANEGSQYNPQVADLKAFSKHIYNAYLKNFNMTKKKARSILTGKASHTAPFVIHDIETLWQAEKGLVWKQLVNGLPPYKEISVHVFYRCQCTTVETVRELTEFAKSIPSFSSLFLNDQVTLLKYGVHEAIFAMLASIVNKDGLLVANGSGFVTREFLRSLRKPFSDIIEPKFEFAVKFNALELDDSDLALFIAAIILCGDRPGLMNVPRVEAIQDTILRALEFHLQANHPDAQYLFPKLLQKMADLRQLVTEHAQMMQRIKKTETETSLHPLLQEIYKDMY
Vitamin D3 receptor (Homo sapiens), sequence (P11473 whole entry, looked up): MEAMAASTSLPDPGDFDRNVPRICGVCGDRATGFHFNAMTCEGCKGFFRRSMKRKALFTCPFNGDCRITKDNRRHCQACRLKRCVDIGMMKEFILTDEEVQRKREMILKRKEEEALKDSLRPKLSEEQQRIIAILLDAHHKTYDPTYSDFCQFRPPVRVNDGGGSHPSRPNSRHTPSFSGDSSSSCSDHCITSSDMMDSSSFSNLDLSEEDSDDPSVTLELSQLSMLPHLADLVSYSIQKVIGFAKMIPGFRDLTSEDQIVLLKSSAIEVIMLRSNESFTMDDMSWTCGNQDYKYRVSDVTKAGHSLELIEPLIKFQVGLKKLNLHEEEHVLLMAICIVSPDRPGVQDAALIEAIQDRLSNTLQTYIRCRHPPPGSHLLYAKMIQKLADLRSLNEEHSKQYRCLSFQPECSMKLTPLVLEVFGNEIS

O=[N+]([O-])c1cccc(Cl)c1
inactive: Potency [1] | outcome [2] | Potency [3] | outcome [4] | Potency [5] | Potency [6] | Potency [7] | Potency [8]

C[C@@H]1O[C@@H](OC[C@H]2O[C@@H](Oc3c(-c4ccc(O)c(O)c4)oc4cc(O)cc(O)c4c3=O)[C@H](O)[C@@H](O)[C@@H]2O)[C@H](O)[C@H](O)[C@H]1O
inactive: Potency [1] | outcome [2] | Potency [3] | outcome [4] | Potency [5] | Potency [6] | Potency [7] | Potency [8]

CCC(=O)O
inactive: Potency [1] | outcome [2] | Potency [3] | outcome [4] | Potency [5] | Potency [6] | Potency [7] | Potency [8]

Cc1cc(O)cc(C)c1Cl
inactive: Potency [1] | outcome [2] | Potency [3] | outcome [4] | Potency [5] | Potency [6]

NCCNCCNCCNCCN
inactive: Potency [1] | outcome [2] | Potency [3] | outcome [4] | Potency [5] | Potency [6] | Potency [7] | activity change, negative = inhibition [8] 2.31% [at 6.95 µM]

CC(C)(C)C1CCC(O)CC1 (stereo not given)
inactive: Potency [1] | outcome [2] | Potency [3] | outcome [4] | Potency [5] | Potency [6] | Potency [7] | Potency [8]

CCc1ccc(O)cc1
inactive: Potency [1] | outcome [2] | Potency [3] | outcome [4] | Potency [5] | Potency [6] | Potency [7] | Potency [8]

Nc1cc(-c2ccncc2)c[nH]c1=O
inactive: Potency [1] | outcome [2] | Potency [3] | outcome [4] | Potency [5] | Potency [6] | Potency [7]

C=C1C2CCC(C2)C1(C)C (stereo not given)
inactive: Potency [1] | outcome [2] | Potency [3] | outcome [4] | Potency [5] | Potency [6] | Potency [7] | Potency [8]

CCCCCCCCC
inactive: Potency [1] | outcome [2] | Potency [3] | outcome [4] | Potency [5] | Potency [6] | Potency [7] | Potency [8]

NS(=O)(=O)c1cc2c(cc1Cl)NC=NS2(=O)=O
inactive: Potency [1] | outcome [2] | Potency [3] | outcome [4] | Potency [5] | Potency [6] | Potency [7] | Potency [8]

COC(=O)c1ccccc1O
inactive: Potency [1] | outcome [2] | Potency [3] | outcome [4] | Potency [5] | Potency [6] | Potency [7] | Potency [8]

CC(=O)[C@@]1(O)CC[C@H]2[C@@H]3CCC4=CC(=O)CC[C@]4(C)[C@H]3CC[C@@]21C
inactive: Potency [1] | outcome [2] | Potency [3] | Potency [5] | Potency [6]

Cn1c([N+](=O)[O-])cnc1COC(N)=O
inactive: Potency [1] | outcome [2] | Potency [3] | outcome [4] | Potency [5] | Potency [6] | Potency [7] | Potency [8]

O=S(=O)(Oc1ccc(Cl)cc1Cl)c1ccccc1
inactive: Potency [1] | outcome [2] | Potency [3] | outcome [4] | Potency [5] | Potency [6] | Potency [7] | Potency [8]

O=C(Oc1ccccc1)c1ccc(O)cc1
inactive: Potency [1] | outcome [2] | Potency [3] | Potency [5] | Potency [6] | Potency [7] | Potency [8]

Cc1ccc(C(=O)O)o1
inactive: Potency [1] | outcome [2] | Potency [3] | outcome [4] | Potency [6] | Potency [7] | Potency [8]

C=C(C#N)C(=O)OCC
inactive: Potency [1] | outcome [2] | Potency [3] | Potency [5] | Potency [6]

OC1CCCC1
inactive: Potency [1] | outcome [2] | Potency [3] | outcome [4] | Potency [5] | Potency [6] | Potency [7] | Potency [8]

CCCCC(CC)C(=O)OCCOCCOCCOC(=O)C(CC)CCCC (stereo not given)
inactive: Potency [1] | outcome [2] | Potency [3] | outcome [4] | Potency [5] | Potency [6] | Potency [7] | Potency [8]

CCCCC(CC)COC(=O)/C=C\C(=O)OCC(CC)CCCC (stereo not given)
inactive: Potency [1] | outcome [2] | Potency [3] | outcome [4] | Potency [5] | Potency [6] | Potency [7] | Potency [8]

CCOC(=O)C1OC1c1ccccc1 (stereo not given)
inactive: Potency [1] | outcome [2] | Potency [3] | outcome [4] | Potency [5] | Potency [6] | Potency [7] | Potency [8]

Nc1nc2ncc(CNc3ccc(C(=O)N[C@@H](CCC(=O)O)C(=O)O)cc3)nc2c(=O)[nH]1
inactive: Potency [1] | outcome [2] | Potency [3] | outcome [4] | Potency [5] | Potency [6] | Potency [7]

CCCCC(CC)COC(C)=O (stereo not given)
inactive: Potency [1] | outcome [2] | Potency [3] | outcome [4] | Potency [5] | Potency [6] | Potency [7] | Potency [8]

Cc1ccc(C)c(C)c1
inactive: Potency [1] | outcome [2] | Potency [3] | outcome [4] | Potency [5] | Potency [6] | Potency [7] | Potency [8]

O=[N+]([O-])C(CO)(CO)CO
inactive: Potency [1] | outcome [2] | Potency [3] | outcome [4] | Potency [5] | Potency [6] | Potency [7] | Potency [8]

OCCOCCOCCOCCO
inactive: Potency [1] | outcome [2] | Potency [3] | outcome [4] | Potency [5] | Potency [6] | Potency [7] | Potency [8]

COCC(C)O (stereo not given)
inactive: Potency [1] | Potency [3] | Potency [5] | Potency [6] | Potency [7] | Potency [8]

O=C1N=C(O)CN1/N=C/c1ccc(-c2ccc([N+](=O)[O-])cc2)o1
inactive: Potency [1] | Potency [3] | Potency [6] | Potency [7] | Potency [8]
